For the assay, the system named is primary human hepatic stellate cells (donor 1). The experiment in a line: scaled lipid accumulation score (0 = DMSO-like, 1 = nortriptyline-like); higher = stronger HSC inactivation (lipid re-accumulation), active = hit call of the paper. The conditions noted are these: 48 h.
Setting [1] is: library stock concentration: 10 mM.
Where [2] appears, read: library stock concentration: 3.33 mM.
[3] abbreviates: library stock concentration: 100 uM.
Setting [4] is: library stock concentration: 1 mM.
Where [5] appears, read: library stock concentration: 80 uM.
Setting [6] is: library stock concentration: 400 uM.
[7] abbreviates: library stock concentration: 2 mM.

Values joined by “and” are separate entries in the source; they are usually repeats but may differ in a detail not shown here. Equal entries are not always repeated. Structures can show the parent of a compound that is named as a salt. Screen size: about 5,800 compounds; about 620 (11%) showed activity. The sample as a whole holds a higher share of actives than the screen did. Values without a mark were called inactive.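 How the source made its calls: active = score above a cut-off or among the top three wells of a plate; in these data no inactive exceeds 0.85.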

In the case of `CC#CCOC(=O)c1c(C)nc2sc3c(c2c1N)CCC(O)C3` (stereo not given) [listing 1 of 2 here], the “scaled lipid accumulation score” value under setting [1] is 0.882 (active).
For `CC#CCOC(=O)c1c(C)nc2sc3c(c2c1N)CCC(O)C3` (stereo not given) [listing 2 of 2 here], the “scaled lipid accumulation score” value under setting [1] was 1.72 (active).
Turning to `Cc1cccc(C2CN(C)CCc3c2cc(O)c(O)c3Cl)c1` (stereo not given), the “scaled lipid accumulation score” value under setting [1] was 0.086.
Consider `CC[N+](C)(CC)CCOC(=O)C(O)(c1ccccc1)C1CCCCC1` (stereo not given), for which, under setting [1], the “scaled lipid accumulation score” value was at most 0.
In the case of `CCN(CC)CC#CCOC(=O)C(O)(c1ccccc1)C1CCCCC1.Cl` (stereo not given) [Oxybutynin Chloride], under setting [1], the “scaled lipid accumulation score” value was 0.862 (active).
On to `CCN(CC)CC#CCOC(=O)C(O)(c1ccccc1)C1CCCCC1` (stereo not given) [Oxybutynin chloride], for which the “scaled lipid accumulation score” value is 0.397. For the same compound, under setting [2], the “scaled lipid accumulation score” value was 0.234. Moreover, the “scaled lipid accumulation score” value (library stock concentration: 5.1 mM) was 0.317. Further, the “scaled lipid accumulation score” value under setting [1] is 0.48.
On to `CCCCC/C=C\C\C=C/C=C/C=C/[C@@H](SC[C@H](N)C(=O)NCC(=O)O)[C@@H](O)CCCC(=O)O` [Leukotriene D4], for which the “scaled lipid accumulation score” value under setting [3] is at most -0.014.
As for `N#Cc1cc([N+](=O)[O-])c2sc(C(N)=O)[n+]([O-])c2c1` [Polo-like Kinase Inhibitor II, BTO-1], the “scaled lipid accumulation score” value under setting [2] is at most 0.
Consider `CCCCC/C=C\C=C\[C@@H](O)CCCCCCCC(=O)O`, for which the “scaled lipid accumulation score” value under setting [3] is at most -0.021.
As to `O=C(CN=C(c1ccccc1)c1ccccc1)OCc1ccccc1` [N-(diphenylmethylene) Glycine benzyl ester], under setting [4], the “scaled lipid accumulation score” value was 0.004.
For the compound `C#CCCCCCCCCCNC(=O)Oc1cccc(-c2cccc(C(N)=O)c2)c1`, the “scaled lipid accumulation score” value under setting [4] was at most 0.
With `CCC(=O)Nc1cccc(Oc2nc(Nc3ccc(N4CCN(C)CC4)cc3OC)ncc2Cl)c1` [listing 1 of 3 here], under setting [1], the “scaled lipid accumulation score” value is 0.997 (active).
As to `COc1cc(N2CCC(N3CCN(C)CC3)CC2)ccc1Nc1ncc(Cl)c(Nc2ccccc2S(=O)(=O)C(C)C)n1`, the “scaled lipid accumulation score” value reads like this: under setting [5], at most 0; under setting [6], 0.087; under setting [7], 0.571; under setting [1], 0.613.
Take `CCC(=O)Nc1cccc(Oc2nc(Nc3ccc(N4CCN(C)CC4)cc3OC)ncc2Cl)c1` [listing 2 of 3 here]: the “scaled lipid accumulation score” value was at most -0.001 under setting [5], at most -0.001 under setting [6], at most -0.001 under setting [7] and 0.472 under setting [2].
As to `C=CC(=O)Nc1cccc(Oc2nc(Nc3ccc(N4CCN(C)CC4)cc3)ncc2Cl)c1`, the “scaled lipid accumulation score” value is, setting by setting: under setting [2], 0.415; under setting [1], 0.711.
As for `C=CC(=O)Nc1cccc(Oc2nc(Nc3ccc(N4CCN(C)CC4)cc3OC)ncc2Cl)c1`, the “scaled lipid accumulation score” value under setting [5] was at most 0; the “scaled lipid accumulation score” value under setting [6] was at most 0; the “scaled lipid accumulation score” value under setting [7] is 0.172; the “scaled lipid accumulation score” value under setting [2] is 0.507; the “scaled lipid accumulation score” value under setting [1] is 0.707 and 0.265.
As to `CCC(=O)Nc1cccc(Oc2nc(Nc3ccc(N4CCN(C)CC4)cc3OC)ncc2Cl)c1` [listing 3 of 3 here], the “scaled lipid accumulation score” value under setting [1] was 1.11 (active).
With `CCCCCCCCCCCC1N[C@H](C(=O)O)CS1` (stereo not given in full), under setting [4], the “scaled lipid accumulation score” value is at most 0.
On to `CCCCC[C@H](O)/C=C/[C@@H]1[C@H](CCCCCCC(=O)O)[C@H](O)C[C@H]1O` [8-iso Prostaglandin F1.beta.], for which the “scaled lipid accumulation score” value under setting [4] was at most 0.
For `Cc1[nH]ccc2c1[nH]c1cc(=O)ccc12` [Harmol hydrochloride monohydrate], the “scaled lipid accumulation score” value is 0.689.
For `O=C(O)CCC/C=C\C[C@H]1C(=O)C=C[C@@H]1CC[C@@H](O)CCc1ccccc1` [17-phenyl trinor-13,14-dihydro Prostaglandin A2], the “scaled lipid accumulation score” value under setting [4] was at most 0.
Consider `Cc1cc(Nc2ccc(NC(=O)c3ccc(Nc4ccnc5ccccc45)cc3)cc2)nc(N)n1`, for which the “scaled lipid accumulation score” value reads like this: under setting [2], 0.147; under setting [1], at most 0.
With `CNCc1ccc(C)c(NC(=O)c2ccc(Nc3nc(-c4ccccc4)c4ccccc4n3)cc2)c1` [listing 1 of 2 here], the “scaled lipid accumulation score” value under setting [1] was 0.17.
With `CNCc1ccc(C)c(NC(=O)c2ccc(Nc3nc(-c4ccccc4)c4ccccc4n3)cc2)c1` [listing 2 of 2 here], the “scaled lipid accumulation score” value under setting [2] was 1.14 (active).
Turning to `CCC(C)(Oc1ccc(C2(c3ccc(OC(C)(CC)C(=O)O)cc3)CCCCC2)cc1)C(=O)O` (stereo not given) [Clinofibrate], the “scaled lipid accumulation score” value was at most 0 under setting [2] and at most 0 under setting [1].
Take `CNCCC(Oc1ccccc1OC)c1ccccc1` (stereo not given) [Nisoxetine hydrochloride]: the “scaled lipid accumulation score” value was 0.246. The “scaled lipid accumulation score” value under setting [1] was 0.751 and 0.328.
For `CNCC[C@H](Oc1cccc2ccccc12)c1cccs1`, the “scaled lipid accumulation score” value under setting [1] is 0.953 (active).
As to `CNCC[C@H](Oc1cccc2ccccc12)c1cccs1` [Duloxetine HCl], the “scaled lipid accumulation score” value runs as follows: under setting [2], 0.357; under setting [1], 0.796.
Take `CNCC[C@@H](Oc1ccccc1C)c1ccccc1` [Atomoxetine hydrochloride]: the “scaled lipid accumulation score” value (library stock concentration: 7.2 mM) is 0.064.
As for `CNCC[C@@H](Oc1ccccc1C)c1ccccc1` [Atomoxetine HCl], the “scaled lipid accumulation score” value runs as follows: under setting [2], 0.319; under setting [1], 0.514.
`CNCC[C@@H](Oc1ccccc1C)c1ccccc1` [Tomoxetine]: under setting [1], the “scaled lipid accumulation score” value is 0.59.
As for `CNCC[C@H](Oc1cccc2ccccc12)c1cccs1.Cl` [Duloxetine hydrochloride], the “scaled lipid accumulation score” value (library stock concentration: 6 mM) is 1.05 (active).
Turning to `CN(C)[C@@H](CCOc1cccc2ccccc12)c1ccccc1` [Dapoxetine HCl], the “scaled lipid accumulation score” value by setting is: under setting [2], 0.506; under setting [1], 0.625.
In the case of `CNCC[C@@H](Oc1ccccc1C)c1ccccc1` [Tomoxetine hydrochloride], under setting [1], the “scaled lipid accumulation score” value is 0.484.
`CNCC[C@H](Oc1cccc2ccccc12)c1cccs1` [Duloxetine]: under setting [1], the “scaled lipid accumulation score” value is 1.39 (active).

The values are drawn from the supplement of paper PMC9135407.
